Source: PubChem
Luciferase inh = blocks Photinus pyralis firefly luciferase activity. P08659. purified firefly luciferase, luminescence, 8 min. Potency, µM (titrated, usually from 57.1 µM), for inactives: at the highest dose activity change, negative = inhibition, most hits filed as inhibitors. 2.2% of 72,000 active. AID 411; note: potency is the fitted concentration of half-maximal effect; % is set by controls: 0 for no effect and ±100 for the full control effect; nearly all actives have a fitted effect of over 40% in size
Target sequence (P08659 whole entry, looked up): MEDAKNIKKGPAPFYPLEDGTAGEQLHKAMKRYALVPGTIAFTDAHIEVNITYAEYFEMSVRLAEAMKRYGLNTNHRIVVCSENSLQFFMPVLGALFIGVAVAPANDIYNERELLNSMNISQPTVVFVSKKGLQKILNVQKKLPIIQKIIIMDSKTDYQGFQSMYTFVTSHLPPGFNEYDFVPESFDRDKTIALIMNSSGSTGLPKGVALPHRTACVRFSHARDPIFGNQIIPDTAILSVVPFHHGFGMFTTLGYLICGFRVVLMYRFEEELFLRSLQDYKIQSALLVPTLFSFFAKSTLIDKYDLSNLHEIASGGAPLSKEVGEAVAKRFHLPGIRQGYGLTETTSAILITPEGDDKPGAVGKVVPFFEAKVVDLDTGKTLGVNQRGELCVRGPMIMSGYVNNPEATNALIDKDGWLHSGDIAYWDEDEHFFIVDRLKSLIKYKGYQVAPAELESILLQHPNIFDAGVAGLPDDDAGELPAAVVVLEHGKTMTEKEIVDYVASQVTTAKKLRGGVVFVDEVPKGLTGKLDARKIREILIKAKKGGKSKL
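qHTS concentration-response profiling: light output of P. pyralis luciferase with luciferin and 10 uM ATP, imidazole buffer pH 7.2. Read by luminescence after 8-min room-temperature incubation.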
Bst PK mod = modulators of Bacillus stearothermophilus pyruvate kinase. purified pyruvate kinase, luminescence ATP production; ribose 5-phosphate activator present at AC10. Potency, µM. 1.2% of 51,000 active; in the data active = potency below about 11 µM; inconclusive = mostly about 12 µM to 25 µM;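 the screen sought inhibitors and activators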;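 note: potency is the fitted concentration of half-maximal effect; scaled between full activation by ribose 5 phosphate and full inhibition by luteolin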
GBA mod = alters purified human glucocerebrosidase activity; P04062; Potency, µM; 1.1% of 48,000 active; purified enzyme, resorufin glucoside fluorescence (screen aimed at inhibitors), 20 min; in the data active = potency below about 15 µM; inconclusive = mostly about 16 µM to 33 µM;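 note: potency is the fitted concentration of half-maximal effect; the screen sought inhibitors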
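Wild-type enzyme at 0.2 nM final in 50mM citric acid/KH2PO4, 10mM sodium taurocholate, 0.01% tween-20, pH 5.9, with resorufin beta-D-glucopyranoside at 30 uM final. Compounds titrated, 20 min at RT, red fluorescence read; AC50 from titration.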
GFP derepression = epigenetic GFP locus derepression in mouse cells; Potency, µM (doses to about 46.1 µM), for the others: at the top dose GFP derepression (activation); AID 597; mouse C127i GFP locus derepression, cytometry, 30 h; 0.09% of 68,000 active; note: % of control where 0% means no effect
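Locus derepression in mouse mammary C127i cells whose integrated CMV-GFP reporter is normally silent; GFP expression after 30 h compound treatment was quantified by counting fluorescent cells.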
Ub-GFP proteasome = proteasome inhibitors stabilizing ubiquitin-GFP reporter; Ubiquitin-GFP reporter cells, proteasome inhibition, GFP fluorescence; response scale: untreated = 0%, 10 µM MG-132 = 100%; 67,000 tested, under 10 active; AID 526; Potency, µM (titrated, usually from 45.9 µM), without a hit: at the top dose activation (GFP accumulation), actives largely listed as activators; active = well fitted activation curve with a large enough effect, not every such curve was filed as active; inconclusive = small, poorly fitted or top-dose-only effect, or another doubt; inactive = no such curve, though single readings can be large or run the other way; note: potency is the fitted concentration of half-maximal effect
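Reporter cells (U2OS, ubiquitin-G76V-GFP fusion) are plated overnight, then treated 4 hr at 37 °C with compound titrations from 46 uM down to 2.9 nM. Activity is scaled against untreated cells and 10 uM MG-132.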
HBB splicing = modulators of hemoglobin beta chain splicing; AID 925; Potency, µM (series often up to 46.1 µM), inactives show top-dose activation, hits mostly activators; 0.06% of 65,000 active; HBB splicing reporter cell assay, activation; EGFP reporter with mutant IVS2-654 intron; response scale: normalised to 500 nM splice-correcting PNA; note: potency is the fitted concentration of half-maximal effect; 0% is about no effect
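Compounds were applied for 2 days to HeLa EGFP-654 cells, 500/well in Optimem with 2% FCS. The reporter's EGFP is disrupted by mis-splicing of beta-globin intron IVS2-654. Readout: summed well GFP fluorescence from 488 nm laser scanning; reference was 500 nM antisense […] 654 PNA.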
The depositor's hits bear a star; i = inactive; ? = inconclusive; / = no result given; [ ] = another dose, or the depositor's remark. Hits are enriched below; roughly 3.3% of the tested compounds scored in any of these assays. Unless noted, calls come from the whole dose curve; as a rule, active = well fitted curve in the direction sought with a large enough effect; inconclusive = small, poorly fitted or top-dose-only effect, or another doubt; inactive = no such curve, though single readings can be large; an effect the other way counts as inactive or inconclusive.

SMILES	Luciferase inh	Bst PK mod	GBA mod	GFP derepression	Ub-GFP proteasome	HBB splicing
CN(C)c1ncc2nc(-c3ccccc3)c(=O)n(Cc3cccs3)c2n1	1%[11.4 µM]	/	/	3%[9.22 µM]	6%	-1%
CCCCCCCCCCCCC/C=C\[C@H](O)[C@H](N)CO	-3%	/	/	-2%	-2%	2%
Cn1c(NC(=O)c2cc(-c3ccc4c(c3)OCO4)nc3ccccc23)cc(=O)n(C)c1=O	2.5µM*	4.1*	>77	-2%	-6%	-1%
c1ccc(OCCSc2nnc3sc4ccccc4n23)cc1	25µM*	?	>77	2%	-3%	0%[57.5 µM]
NC1=NC2(CCC(c3ccccc3)CC2)n2c(nc3ccccc32)N1 (stereo not given)	1%	>57	15*	-1%	-16%	-1%
CCCCC(=O)Nc1cccc(-c2cn3ccsc3n2)c1	13µM*	i	?	-1%	-2%	-1%
c1ccc(-c2nc3ccccc3o2)nc1	-26%	/	>77	-1%	-6%	-3%
Cc1cc(N2CCOCC2)nc2ccc(NC(=O)CCC(=O)N3CCCCC3)cc12	?	>11	2.4*	2%	-1%	8%
CCc1nnc(NC(=O)CSc2nnc(CNc3ccc(Cl)cc3)o2)s1	3%	>57	15*	0%	2%	1%
CCCn1c(C)nc2c(NCC3CCCN3CC)nc(C)nc21 (stereo not given)	/	/	/	/	2%	0%
O=C(Nc1ccc2c(c1)OCO2)c1cccc(F)c1	?	/	>77	0%	8%	-1%
CCOc1ccc(C(=O)Nc2cc(C)on2)cc1	10µM*	/	/	0%	-8%	0%[9.22 µM]
COc1ccc(N/C=C(\C#N)c2nc3ccccc3n2C)c(OC)c1	4µM*	10*	/	-6%[20.6 µM]	/	/
Cc1c(N=C/C=C/c2ccccc2)c(=O)n(-c2ccccc2)n1C	-5%	/	/	-4%	-9%	0%
CC(C)C[C@@H](CC(=O)N[C@@H](CCC(=O)O)CC(=O)O)NC(=O)[C@@H]1CCCC[C@H]1NC(=O)C[C@H](CCCN)NC(=O)C[C@H](Cc1c[nH]c2ccccc12)NC(=O)[C@@H]1CCCC[C@H]1N	/	/	/	/	/	0%
CCCn1c(C)nc2c(N3CCOCC3)nc(C)nc21	/	/	/	/	-9%	-1%
CC(C)[C@@H](OCc1ccccc1)[C@H](C)/C=N\O[C@@H](C)c1cn([C@H](CO)Cc2ccccc2)nn1	0%[11.4 µM]	/	/	/	/	2%[9.22 µM]
c1ccc(Nc2nc(-c3cccnc3)cs2)nc1	4µM*	?	>77	1%	0%	2%
Cc1cccc2nc(=S)n(C(=O)c3ccco3)n12	2µM*	?	>77	3%	1%	2%[57.5 µM]
c1ccc(N(c2ccccc2)c2nc(N3CCCC3)nc(-n3ccnc3)n2)cc1	2%	>57	/	0%	2%	0%
O=C(Cc1ccc2cccnc2c1)c1ccc(O)cc1O	1%	6*	>77	0%	5%	-2%
Nc1ccc(Cl)cc1Cl	/	/	/	/	/	0%
O=C(Nc1ccccn1)c1ccc2ccccc2n1	3.2µM*	9*	/	1%	4%	0%
COc1cccc(-c2cc(C(=O)N3CCCCCC3)no2)c1	7.9µM*	/	/	6%	-6%	0%
CC(C)OC(=O)CSc1nnc(-c2ccc(O)cc2)n1Cc1ccccc1	25µM*	/	>77	0%	-1%	0%
SMILES	Luciferase inh	Bst PK mod	GBA mod	GFP derepression	Ub-GFP proteasome	HBB splicing
c1ccc(-c2cc3c(ccc4nonc43)nn2)cc1	-4%	/	/	-3%	10%[9.17 µM]	-1%[0.0738 µM]
COc1cc(NC(=O)CN2CCN(S(=O)(=O)c3ccc(C(C)C)cc3)CC2)cc(OC)c1	1%	>57	15*	4%	-10%	3%
CCCOc1ccc(-c2nc(C#N)c(N3CCN(CC)CC3)o2)cc1	-2%	5.8*	?	0%	0%	4%[0.369 µM]
COc1ccc(-c2cc(-c3ccc(OC)cc3)[nH]n2)cc1	16µM*	2.1*	>77	-1%	0%	0%
COc1ccc(Oc2ncc3ncc(=O)n(Cc4ccc(F)cc4)c3n2)cc1	0%[11.4 µM]	/	/	2%[9.22 µM]	-1%	-2%
CC1CCC(O)([C@](C)(C(=O)O)c2ccccc2)CC1 (stereo not given in full)	1%[11.4 µM]	/	/	0%[9.22 µM]	3%[9.17 µM]	2%[9.22 µM]
Cc1ccccc1C(=O)Nc1ccc(Br)cn1	13µM*	/	/	3%	9%[9.17 µM]	2%[0.0738 µM]
Oc1ccc(-c2nc3cnccn3c2Nc2ccc3c(c2)OCCO3)cc1	-1%	/	/	/	-9%	0%
COc1ccc(/C=N/n2cc(-c3ccccc3)nc2N)cc1	-3%	/	/	9%	23%	0%[9.22 µM]
COc1ccccc1N1CCN(Cc2nc(N)nc(Nc3ccccc3)n2)CC1	-2%	>57	4.8*	6%	-5%	-1%[57.5 µM]
COc1ccc2[nH]cc(CCNc3cc(-c4cccc(C#N)c4)ncn3)c2c1	0%[2.29 µM]	/	/	2%[9.22 µM]	1%	-1%
Cc1ccc(NC(=O)c2ccccc2F)nc1	25µM*	i	>77	0%	0%	/
C=C(CC(=O)OC)C[C@]1(CC(=O)OC)CC2(CC=C(C)C)C(=O)C(C(=O)c3ccccc3)=C(OC(=O)c3ccc(Br)cc3)C(CC=C(C)C)(C1)C2=O (stereo not given in full)	/	/	/	/	/	1%[9.22 µM]
N#Cc1nc(-c2ccccc2)oc1N1CCCCC1	1%	>57	>77	-5%	6%	-4%[0.369 µM]
CC1(C)Cc2c(sc(NC(=O)c3ccc(Br)o3)c2C#N)CO1	10µM*	/	/	-3%[20.6 µM]	/	/
CC(C)(C)n1ncc2c(=O)n(CC(=O)NCc3ccc(F)cc3)cnc21	20µM*	/	>77	-2%	13%	0%
COC(=O)[C@H]1[C@@H]2C[C@H]3c4[nH]c5ccccc5c4CCN3C[C@@H]2CC[C@@H]1O	0%[11.4 µM]	/	/	2%[9.22 µM]	5%	/
CC1C(O)=C(c2nc3ccccc3[nH]2)C(=N)N1c1ccccc1 (stereo not given)	25µM*	/	>77	3%	-7%	5%
O=C1/C(=C/Nc2ccc3c(c2)OCO3)CCc2ccccc21	0.63µM*	/	/	3%	-3%	-2%
COC(=O)c1oc2ccc(OC)cc2c1N	?	/	>77	1%	1%	0%[57.5 µM]
CCC(=O)Nc1ccc(NC(=O)c2ccccn2)cn1	40µM*	/	>77	0%	1%	-5%
Cc1ccnc(Nc2nc(-c3c(C)nc4sccn34)cs2)c1	16µM*	11*	>77	4%	-1%	/
O=c1cnn(-c2ccccc2)c(-c2ccccc2)c1	13µM*	/	>77	0%	-4%	1%
CCOc1ccc(-c2nc(-c3ccccc3C)no2)cc1	2µM*	8*	/	0%	-2%	-2%
